Source: ChEMBL document CHEMBL1961873, “Compounds: GSK PKIS; Assays: Nanosyn kinase panel” (2012)

Legend:
[1] = target: T1, Ephrin type-B receptor 2 (Homo sapiens) (UniProt P29323); conditions: at 1 µM
T1 sequence (whole entry): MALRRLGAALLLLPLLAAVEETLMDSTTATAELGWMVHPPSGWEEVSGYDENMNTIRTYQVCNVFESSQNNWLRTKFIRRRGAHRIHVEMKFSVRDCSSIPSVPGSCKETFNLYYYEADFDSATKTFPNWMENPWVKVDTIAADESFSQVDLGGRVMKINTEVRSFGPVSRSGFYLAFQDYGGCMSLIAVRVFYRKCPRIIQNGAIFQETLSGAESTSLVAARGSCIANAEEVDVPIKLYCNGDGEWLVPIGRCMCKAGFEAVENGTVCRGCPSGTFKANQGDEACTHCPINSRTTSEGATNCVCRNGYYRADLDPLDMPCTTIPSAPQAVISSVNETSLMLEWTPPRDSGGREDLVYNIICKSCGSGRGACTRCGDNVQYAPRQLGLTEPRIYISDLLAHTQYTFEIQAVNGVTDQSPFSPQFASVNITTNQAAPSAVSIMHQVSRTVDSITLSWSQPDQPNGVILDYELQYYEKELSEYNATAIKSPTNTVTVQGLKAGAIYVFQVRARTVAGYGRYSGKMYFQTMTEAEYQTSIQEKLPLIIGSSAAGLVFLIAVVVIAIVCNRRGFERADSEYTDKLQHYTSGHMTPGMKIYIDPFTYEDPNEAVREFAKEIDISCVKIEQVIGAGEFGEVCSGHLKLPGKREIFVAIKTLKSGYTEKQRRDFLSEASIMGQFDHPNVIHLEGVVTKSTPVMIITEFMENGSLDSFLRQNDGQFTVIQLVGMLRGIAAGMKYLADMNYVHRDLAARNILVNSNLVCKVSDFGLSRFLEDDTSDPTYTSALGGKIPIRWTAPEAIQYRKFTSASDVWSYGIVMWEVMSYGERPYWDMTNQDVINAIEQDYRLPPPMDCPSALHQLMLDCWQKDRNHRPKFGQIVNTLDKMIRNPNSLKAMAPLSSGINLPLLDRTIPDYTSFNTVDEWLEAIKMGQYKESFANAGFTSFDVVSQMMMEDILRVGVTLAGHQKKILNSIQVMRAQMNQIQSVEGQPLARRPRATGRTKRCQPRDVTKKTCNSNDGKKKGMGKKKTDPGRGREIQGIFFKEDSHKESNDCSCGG

[2] = target: T2, Ephrin type-B receptor 3 (Homo sapiens) (UniProt P54753); conditions: at 0.1 µM
T2 sequence (whole entry): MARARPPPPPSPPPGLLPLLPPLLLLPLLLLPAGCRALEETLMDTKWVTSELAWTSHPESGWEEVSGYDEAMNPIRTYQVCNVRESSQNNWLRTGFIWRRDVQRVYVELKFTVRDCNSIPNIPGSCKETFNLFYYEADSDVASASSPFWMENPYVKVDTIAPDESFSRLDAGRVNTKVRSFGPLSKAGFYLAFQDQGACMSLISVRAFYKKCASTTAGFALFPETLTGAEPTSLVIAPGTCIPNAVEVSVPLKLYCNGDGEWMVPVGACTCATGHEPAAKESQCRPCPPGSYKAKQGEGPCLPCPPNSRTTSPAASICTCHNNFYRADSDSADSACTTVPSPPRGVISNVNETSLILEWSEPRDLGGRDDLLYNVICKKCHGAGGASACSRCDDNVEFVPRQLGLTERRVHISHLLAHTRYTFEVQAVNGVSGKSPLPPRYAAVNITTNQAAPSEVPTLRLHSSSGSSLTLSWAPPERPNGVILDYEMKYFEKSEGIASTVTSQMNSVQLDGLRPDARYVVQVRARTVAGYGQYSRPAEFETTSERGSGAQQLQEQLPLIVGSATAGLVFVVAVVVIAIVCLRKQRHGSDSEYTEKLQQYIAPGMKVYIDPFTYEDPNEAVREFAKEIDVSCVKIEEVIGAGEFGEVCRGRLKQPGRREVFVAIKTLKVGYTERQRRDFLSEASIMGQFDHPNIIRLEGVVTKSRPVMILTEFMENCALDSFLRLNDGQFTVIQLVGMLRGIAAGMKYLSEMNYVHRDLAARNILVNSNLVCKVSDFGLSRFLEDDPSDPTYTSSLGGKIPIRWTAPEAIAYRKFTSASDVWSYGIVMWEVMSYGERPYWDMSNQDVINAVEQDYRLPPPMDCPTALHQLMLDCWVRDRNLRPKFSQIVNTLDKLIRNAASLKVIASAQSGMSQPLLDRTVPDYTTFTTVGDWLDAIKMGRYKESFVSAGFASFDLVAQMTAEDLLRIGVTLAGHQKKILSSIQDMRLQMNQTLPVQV

[3] = target: T2, Ephrin type-B receptor 3 (Homo sapiens); conditions: at 1 µM
[4] = target: T3, Ephrin type-B receptor 4 (Homo sapiens) (UniProt P54760); conditions: at 0.1 µM
T3 sequence (whole entry): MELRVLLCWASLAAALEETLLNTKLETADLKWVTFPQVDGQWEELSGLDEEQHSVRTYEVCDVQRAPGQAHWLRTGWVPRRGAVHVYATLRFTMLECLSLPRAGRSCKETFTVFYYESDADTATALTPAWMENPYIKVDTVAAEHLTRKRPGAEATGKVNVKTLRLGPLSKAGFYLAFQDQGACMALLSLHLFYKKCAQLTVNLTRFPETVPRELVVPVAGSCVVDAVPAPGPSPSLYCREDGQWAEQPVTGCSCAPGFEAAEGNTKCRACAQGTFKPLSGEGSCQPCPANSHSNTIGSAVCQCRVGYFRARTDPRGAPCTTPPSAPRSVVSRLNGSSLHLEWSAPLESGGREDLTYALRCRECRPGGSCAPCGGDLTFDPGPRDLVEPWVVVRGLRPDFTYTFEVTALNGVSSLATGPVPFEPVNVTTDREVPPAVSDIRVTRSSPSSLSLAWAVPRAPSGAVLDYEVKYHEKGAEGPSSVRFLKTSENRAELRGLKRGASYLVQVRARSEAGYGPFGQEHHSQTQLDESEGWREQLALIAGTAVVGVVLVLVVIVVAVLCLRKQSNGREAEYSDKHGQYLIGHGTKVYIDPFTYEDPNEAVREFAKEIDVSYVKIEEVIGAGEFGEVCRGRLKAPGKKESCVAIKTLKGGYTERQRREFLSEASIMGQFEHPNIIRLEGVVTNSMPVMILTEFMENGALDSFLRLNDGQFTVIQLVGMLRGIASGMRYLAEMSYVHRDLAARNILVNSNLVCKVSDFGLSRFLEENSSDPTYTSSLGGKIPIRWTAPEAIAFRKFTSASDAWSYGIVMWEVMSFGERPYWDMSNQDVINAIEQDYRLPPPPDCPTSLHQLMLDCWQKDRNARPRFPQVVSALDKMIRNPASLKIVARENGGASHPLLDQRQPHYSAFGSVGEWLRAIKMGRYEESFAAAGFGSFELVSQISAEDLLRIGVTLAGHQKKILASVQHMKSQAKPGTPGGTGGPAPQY

[5] = target: T3, Ephrin type-B receptor 4 (Homo sapiens); conditions: at 1 µM
[6] = target: Receptor tyrosine-protein kinase erbB-2 (Homo sapiens) (UniProt P04626); conditions: at 0.1 µM
Chain of Receptor tyrosine-protein kinase erbB-2 (Homo sapiens) (P04626 whole entry): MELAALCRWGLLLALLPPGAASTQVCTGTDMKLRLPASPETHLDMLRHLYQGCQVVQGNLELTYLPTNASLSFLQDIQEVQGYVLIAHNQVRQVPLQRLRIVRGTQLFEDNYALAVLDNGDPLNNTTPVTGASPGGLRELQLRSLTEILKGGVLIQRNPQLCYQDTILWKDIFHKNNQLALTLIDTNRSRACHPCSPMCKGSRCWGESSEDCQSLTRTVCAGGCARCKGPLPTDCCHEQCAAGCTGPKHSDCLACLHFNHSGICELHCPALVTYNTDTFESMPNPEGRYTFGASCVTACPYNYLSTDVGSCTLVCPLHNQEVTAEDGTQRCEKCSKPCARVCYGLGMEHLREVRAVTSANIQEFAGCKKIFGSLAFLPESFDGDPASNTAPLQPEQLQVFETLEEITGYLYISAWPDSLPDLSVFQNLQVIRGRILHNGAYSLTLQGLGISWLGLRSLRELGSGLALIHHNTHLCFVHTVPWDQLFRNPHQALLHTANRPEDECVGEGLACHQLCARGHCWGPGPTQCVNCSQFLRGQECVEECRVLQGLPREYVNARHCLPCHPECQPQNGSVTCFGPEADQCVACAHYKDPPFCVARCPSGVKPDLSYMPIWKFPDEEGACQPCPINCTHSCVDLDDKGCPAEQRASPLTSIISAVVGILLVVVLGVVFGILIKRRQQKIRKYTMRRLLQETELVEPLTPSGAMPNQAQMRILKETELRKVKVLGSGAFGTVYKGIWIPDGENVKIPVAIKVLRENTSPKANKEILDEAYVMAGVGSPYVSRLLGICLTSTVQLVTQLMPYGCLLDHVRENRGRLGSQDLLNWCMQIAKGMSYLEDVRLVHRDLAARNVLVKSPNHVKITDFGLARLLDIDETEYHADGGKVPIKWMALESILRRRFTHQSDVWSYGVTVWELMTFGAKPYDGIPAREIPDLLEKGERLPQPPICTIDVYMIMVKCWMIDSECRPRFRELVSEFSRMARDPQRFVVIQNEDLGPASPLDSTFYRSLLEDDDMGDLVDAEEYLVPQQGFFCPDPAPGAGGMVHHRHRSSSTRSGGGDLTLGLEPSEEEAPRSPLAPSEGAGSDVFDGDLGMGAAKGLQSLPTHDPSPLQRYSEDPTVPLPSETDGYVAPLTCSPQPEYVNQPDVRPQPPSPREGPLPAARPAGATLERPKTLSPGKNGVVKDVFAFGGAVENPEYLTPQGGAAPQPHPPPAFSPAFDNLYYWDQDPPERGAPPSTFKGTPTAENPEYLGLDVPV

[7] = target: Receptor tyrosine-protein kinase erbB-2 (Homo sapiens) (UniProt P04626); conditions: at 1 µM
[8] = target: Receptor tyrosine-protein kinase erbB-4 (Homo sapiens) (UniProt Q15303); conditions: at 0.1 µM
Chain of Receptor tyrosine-protein kinase erbB-4 (Homo sapiens) (Q15303 whole entry): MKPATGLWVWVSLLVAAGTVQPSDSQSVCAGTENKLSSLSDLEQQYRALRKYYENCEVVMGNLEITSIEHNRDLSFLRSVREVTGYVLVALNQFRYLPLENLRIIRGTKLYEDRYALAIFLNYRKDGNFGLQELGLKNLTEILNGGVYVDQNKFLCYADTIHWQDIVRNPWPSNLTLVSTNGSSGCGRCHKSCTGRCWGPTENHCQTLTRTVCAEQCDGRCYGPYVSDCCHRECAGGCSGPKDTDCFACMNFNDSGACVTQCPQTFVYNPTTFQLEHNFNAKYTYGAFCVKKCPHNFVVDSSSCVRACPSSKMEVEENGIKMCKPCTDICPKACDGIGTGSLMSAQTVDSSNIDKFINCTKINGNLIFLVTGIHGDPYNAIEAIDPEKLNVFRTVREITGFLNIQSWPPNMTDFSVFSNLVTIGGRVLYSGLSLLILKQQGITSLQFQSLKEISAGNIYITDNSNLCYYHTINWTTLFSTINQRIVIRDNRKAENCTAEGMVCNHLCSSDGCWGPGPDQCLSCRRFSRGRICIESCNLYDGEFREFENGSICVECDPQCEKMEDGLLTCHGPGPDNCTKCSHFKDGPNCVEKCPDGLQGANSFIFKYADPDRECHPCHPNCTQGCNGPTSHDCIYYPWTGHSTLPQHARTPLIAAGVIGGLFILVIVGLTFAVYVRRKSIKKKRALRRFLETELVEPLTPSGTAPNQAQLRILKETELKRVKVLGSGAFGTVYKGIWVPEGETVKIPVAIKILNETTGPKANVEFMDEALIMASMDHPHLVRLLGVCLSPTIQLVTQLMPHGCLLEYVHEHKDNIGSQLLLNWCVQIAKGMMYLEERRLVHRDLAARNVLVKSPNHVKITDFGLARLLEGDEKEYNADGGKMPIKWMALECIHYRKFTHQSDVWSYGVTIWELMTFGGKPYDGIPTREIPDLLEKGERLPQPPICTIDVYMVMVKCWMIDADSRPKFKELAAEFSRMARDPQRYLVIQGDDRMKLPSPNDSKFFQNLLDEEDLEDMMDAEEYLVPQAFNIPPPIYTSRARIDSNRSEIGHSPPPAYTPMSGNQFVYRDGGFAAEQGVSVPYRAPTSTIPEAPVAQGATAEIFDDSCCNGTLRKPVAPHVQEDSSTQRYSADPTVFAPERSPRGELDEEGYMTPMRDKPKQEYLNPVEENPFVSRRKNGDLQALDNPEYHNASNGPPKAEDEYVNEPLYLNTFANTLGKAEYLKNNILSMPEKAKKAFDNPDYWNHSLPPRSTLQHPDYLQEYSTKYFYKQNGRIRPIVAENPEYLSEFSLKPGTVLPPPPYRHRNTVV

[9] = target: Receptor tyrosine-protein kinase erbB-4 (Homo sapiens) (UniProt Q15303); conditions: at 1 µM
[10] = target: Tyrosine-protein kinase Fer (Homo sapiens) (UniProt P16591); conditions: at 0.1 µM
[11] = target: Tyrosine-protein kinase Fer (Homo sapiens) (UniProt P16591); conditions: at 1 µM
[12] = target: Tyrosine-protein kinase Fes/Fps (Homo sapiens) (UniProt P07332); conditions: at 0.1 µM
[13] = target: Tyrosine-protein kinase Fes/Fps (Homo sapiens) (UniProt P07332); conditions: at 1 µM
[14] = target: Fibroblast growth factor receptor 1 (Homo sapiens) (UniProt P11362); conditions: at 0.1 µM
Chain of Fibroblast growth factor receptor 1 (Homo sapiens) (P11362 22-822 limits assumed): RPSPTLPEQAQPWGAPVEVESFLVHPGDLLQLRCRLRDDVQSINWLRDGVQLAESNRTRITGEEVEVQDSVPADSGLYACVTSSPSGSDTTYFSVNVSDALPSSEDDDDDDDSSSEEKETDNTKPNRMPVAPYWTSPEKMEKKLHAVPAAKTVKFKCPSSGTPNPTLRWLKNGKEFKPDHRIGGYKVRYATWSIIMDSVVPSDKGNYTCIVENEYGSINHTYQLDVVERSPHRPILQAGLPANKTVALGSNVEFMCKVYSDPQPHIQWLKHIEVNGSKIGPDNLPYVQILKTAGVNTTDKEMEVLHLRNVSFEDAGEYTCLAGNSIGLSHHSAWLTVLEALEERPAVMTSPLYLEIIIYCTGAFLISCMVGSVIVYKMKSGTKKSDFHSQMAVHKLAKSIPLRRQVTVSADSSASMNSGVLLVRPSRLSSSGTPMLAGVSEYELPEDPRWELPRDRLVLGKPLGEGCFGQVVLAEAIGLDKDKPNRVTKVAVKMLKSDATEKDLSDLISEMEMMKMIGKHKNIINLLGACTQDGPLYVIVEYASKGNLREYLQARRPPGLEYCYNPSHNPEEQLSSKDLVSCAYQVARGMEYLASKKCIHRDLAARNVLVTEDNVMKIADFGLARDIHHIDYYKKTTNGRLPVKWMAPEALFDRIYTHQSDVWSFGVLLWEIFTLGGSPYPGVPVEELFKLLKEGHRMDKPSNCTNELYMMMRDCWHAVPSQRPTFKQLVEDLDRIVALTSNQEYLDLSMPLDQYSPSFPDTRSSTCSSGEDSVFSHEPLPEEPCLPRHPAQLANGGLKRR

[15] = target: Fibroblast growth factor receptor 1 (Homo sapiens) (UniProt P11362); conditions: at 1 µM
[16] = target: Fibroblast growth factor receptor 2 (Homo sapiens) (UniProt P21802); conditions: at 0.1 µM
[17] = target: Fibroblast growth factor receptor 2 (Homo sapiens) (UniProt P21802); conditions: at 1 µM
[18] = target: Fibroblast growth factor receptor 3 (Homo sapiens) (UniProt P22607); conditions: at 0.1 µM
Chain of Fibroblast growth factor receptor 3 (Homo sapiens) (P22607 23-806 limits assumed): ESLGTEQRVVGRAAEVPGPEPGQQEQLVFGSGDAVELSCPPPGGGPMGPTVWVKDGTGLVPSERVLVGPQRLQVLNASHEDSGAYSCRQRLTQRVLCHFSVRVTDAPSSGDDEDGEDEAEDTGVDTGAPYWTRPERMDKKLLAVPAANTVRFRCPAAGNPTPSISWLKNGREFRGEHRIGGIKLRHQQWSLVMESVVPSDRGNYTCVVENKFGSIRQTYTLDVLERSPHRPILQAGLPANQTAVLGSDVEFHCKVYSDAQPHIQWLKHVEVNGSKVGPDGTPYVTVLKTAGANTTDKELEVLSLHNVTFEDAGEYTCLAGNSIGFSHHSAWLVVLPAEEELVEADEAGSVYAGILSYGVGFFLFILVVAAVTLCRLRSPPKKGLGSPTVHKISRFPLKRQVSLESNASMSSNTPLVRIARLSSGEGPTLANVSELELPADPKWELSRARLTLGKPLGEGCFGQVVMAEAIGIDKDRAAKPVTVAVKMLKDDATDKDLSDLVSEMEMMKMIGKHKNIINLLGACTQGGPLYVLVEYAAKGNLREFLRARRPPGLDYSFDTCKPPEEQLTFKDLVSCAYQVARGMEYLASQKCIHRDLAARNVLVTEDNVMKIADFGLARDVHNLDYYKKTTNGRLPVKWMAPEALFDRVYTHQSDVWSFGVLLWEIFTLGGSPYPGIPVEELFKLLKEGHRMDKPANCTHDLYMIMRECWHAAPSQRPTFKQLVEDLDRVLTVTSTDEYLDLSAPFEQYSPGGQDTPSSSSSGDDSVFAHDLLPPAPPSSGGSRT

[19] = target: Fibroblast growth factor receptor 3 (Homo sapiens) (UniProt P22607); conditions: at 1 µM
[20] = target: Fibroblast growth factor receptor 4 (Homo sapiens) (UniProt P22455); conditions: at 0.1 µM;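 further: values are mean percent inhibition of FGFR4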
Chain of Fibroblast growth factor receptor 4 (Homo sapiens) (P22455 22-802 limits assumed): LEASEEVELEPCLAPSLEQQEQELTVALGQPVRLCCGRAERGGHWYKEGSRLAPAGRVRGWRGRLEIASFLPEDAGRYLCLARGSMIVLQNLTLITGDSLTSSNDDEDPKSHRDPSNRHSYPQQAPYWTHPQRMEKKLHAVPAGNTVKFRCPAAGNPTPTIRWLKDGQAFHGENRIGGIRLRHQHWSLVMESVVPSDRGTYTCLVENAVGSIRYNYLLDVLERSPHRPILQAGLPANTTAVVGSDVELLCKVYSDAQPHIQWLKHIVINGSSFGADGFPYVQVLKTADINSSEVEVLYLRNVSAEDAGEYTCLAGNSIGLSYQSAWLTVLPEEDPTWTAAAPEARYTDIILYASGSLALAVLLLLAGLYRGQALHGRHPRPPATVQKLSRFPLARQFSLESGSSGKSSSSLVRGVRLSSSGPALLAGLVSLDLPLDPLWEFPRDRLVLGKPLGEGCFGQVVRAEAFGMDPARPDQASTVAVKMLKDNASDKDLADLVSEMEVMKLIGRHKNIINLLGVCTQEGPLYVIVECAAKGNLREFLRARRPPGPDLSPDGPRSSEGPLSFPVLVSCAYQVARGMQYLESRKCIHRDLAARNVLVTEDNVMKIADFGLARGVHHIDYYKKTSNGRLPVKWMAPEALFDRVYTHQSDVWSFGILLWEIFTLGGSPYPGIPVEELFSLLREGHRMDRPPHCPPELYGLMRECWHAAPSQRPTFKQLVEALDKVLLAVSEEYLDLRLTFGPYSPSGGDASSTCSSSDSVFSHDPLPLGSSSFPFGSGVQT

SMILES | inhibition [1] [%] | inhibition [2] [%] | inhibition [3] [%] | inhibition [4] [%] | inhibition [5] [%] | inhibition [6] [%] | inhibition [7] [%] | inhibition [8] [%] | inhibition [9] [%] | inhibition [10] [%] | inhibition [11] [%] | inhibition [12] [%] | inhibition [13] [%] | inhibition [14] [%] | inhibition [15] [%] | inhibition [16] [%] | inhibition [17] [%] | inhibition [18] [%] | inhibition [19] [%] | inhibition [20] [%]
Cc1cc(-c2ccco2)cc(C)c1/C=C/c1cncc(-c2nn[nH]n2)c1 | 3.46 | 0.39 | 4.16 | 0.18 | 2.02 | 3.01 | 3.5 | 2.03 | 15.7 | 4.17 | 7.85 | 1.75 | 1.63 | -0.88 | 2.5 | 1.69 | 1.54 | -0.36 | 3.17 | 1.4
CCn1c(-c2nonc2N)nc2c(C#CC(C)(C)O)ncc(OC[C@@H]3CCCN3)c21 | -3.01 | -0.27 | 0.62 | -1.76 | 1.1 | 0.95 | 3.51 | 1.3 | 7.9 | -1.38 | 0.7 | 2.01 | 4.12 | -0.74 | 0.08 | -1.27 | 0.8 | -3.24 | 0.67 | 2.54
COc1cc(C=NNc2ncnc3c2cnn3Cc2ccccc2)ccc1O | 9.74 | -7.53 | -0.1 | 4.81 | 7.15 | -6.92 | -3.2 |  |  | 3.46 | 4.33 | -4.54 | -3.75 | -3.93 | -5.25 | -7.09 | -2.01 | -3.23 | -2.85 | -3.36
NS(=O)(=O)c1ccc(N/C=C2\C(=O)Nc3ccc4ncsc4c32)cc1 | 18.1 | 2.97 | 4.36 | 0.08 | 8.11 | 2.78 | 5.6 | 8.52 | 10.8 | 0.16 | 13.1 | 3.55 | 7.01 | 5.4 | 32.8 | 18.8 | 53.3 | 17.1 | 56.7 | 1.61
NS(=O)(=O)c1ccc(-c2ccc3c(NC(=O)C4CC4)n[nH]c3c2)cc1 | 8.86 | 4.28 | 4.38 | 1.05 | 3.22 | -0.2 | 0.41 | 8.86 | 7.66 | -0.63 | -0.03 | 1.35 | 2.53 | 2.31 | 7.63 | 7.91 | 6 | 3.47 | 5.72 | 0.67
COc1cc2c(cc1Nc1nc(Nc3ccsc3C(N)=O)c3cc[nH]c3n1)N(C(=O)CN(C)C)CCC2 | 5.1 | 0.25 | 1.02 | -2.11 | 1.55 | -0.5 | 1.76 | 8.03 | 35.3 | 79.7 | 81.6 | 77.9 | 86.8 | -0.88 | -1.8 | 1.41 | 0.97 | 0.66 | 2.61 | -1.12
CCn1c(-c2nonc2N)nc2c(C#CC(C)(C)O)ncc(OCC3CCNCC3)c21 | 7.37 | -0.37 | -1.35 | -3.5 | -2.94 | 1.27 | 5.1 | 2.93 | 3.14 | 2.18 | 6.84 | 2.17 | 4.04 | -2.34 | -0.27 | -1.71 | 3.89 | 1.17 | -1.22 | -6.83
CCn1c(-c2nonc2N)nc2c(C#CCN)ncc(OCCCN)c21 | -5.25 | -7.45 | 1.18 | -2.64 | -2.62 | -3.17 | 3.87 | -7.51 | 2.14 | 5.14 | 6.76 | -1.95 | -1.62 | -2.75 | 2.12 | -1.49 | 0.4 | -4.55 | -3.83 | -2.34
COc1cccc(-n2ncc3c(N/N=C/c4ccncc4)ncnc32)c1 | 30.4 | 4.72 | 3.82 | 3.92 | 13.7 | 0.91 | 5.53 | 9.63 | 20.9 | 4.97 | 11.7 | 3.38 | 5.85 | 4.8 | 8.02 | 4.98 | 14.5 | 7.39 | 11.9 | 1.99
NC(=O)c1sc(-n2cnc3cc(C(F)(F)F)ccc32)cc1OCc1ccccc1Br | 4.29 | 1.68 | 3.79 | 0.19 | 1.65 | 3.19 | 4.72 | 5.4 | 14.4 | 2.82 | 6.44 | 2.76 | 1.99 | -2.05 | 1.74 | 2.24 |  | 1.69 | 2.38 | 2.01
COc1cccc(COc2cc(-n3cnc4ccccc43)sc2C(N)=O)c1 | 0.89 | 0.5 | 2.27 | -2.06 | 1.33 | 2.53 | 2.65 | 1.74 | 13.2 | -2.66 | 3.72 | 0.11 | 0.56 | -3.37 | -0.23 | -0.92 | 3.02 | -1.31 | 0.24 | -1.48
CCn1c(-c2nonc2N)nc2c(C#CC(C)(C)O)nc(O[C@@H](CN)c3ccccc3)cc21 |  | 1.57 | -3.07 | -0.46 | 1.16 | -2.68 | -2.4 | 1.38 | 3.97 | 3.77 | 11.6 | -0.28 | 5.21 | -5.77 | 6.16 | 0.17 | 1.12 | -1.56 | -0.33 | 0.28
Fc1ccc(-c2ncn(C3CCNCC3)c2-c2ccnc(Oc3ccccc3)n2)cc1 | 5.52 | -0.53 | -0.5 | -4.2 | 1.66 | 9.4 | 10.7 | 10.8 | 15.3 | 1.63 | 0.16 | 1.02 | 1.03 | -5.35 | -7.09 | -0.63 | -3.24 | -1.57 | -4.55 | -2.7
Nc1nonc1-c1nc2cnccc2n1C1CCCCC1 | -8.8 | -1.43 | -4.08 | -3.41 | -1.63 | -3.46 | -1.33 | -5.14 | -5.19 | -1.75 | 1.83 | -2.28 | -1.92 | -7.32 | -4.22 | -6.69 | -0.47 | -2.79 | -2.23 | -1.75
